# From ChEMBL document CHEMBL3988442, “University of Dundee, Small-Polar-MMV Screening Library” (2021)
# Among all 48,000 compounds or so, about 13,000 (27%) showed an effect of 50% or more. The list shows a part of the results.
# System: Wolbachia pipientis
# Experiment: Anti-Wolbachia Cell-Based Screen
# Assay type: functional
# Parameters: scale not given: in the data most compounds retested in dose-response had high values
# Settings: 5 µM
row,SMILES,Percent Effect
1,c1ccc(CN2CCC(Nc3ncnc4c3CCNCC4)C2)cc1 (stereo unspecified),76.79%
2,Cc1nnn2c1COC(CNCc1ccncc1)C2 (stereo unspecified),-6.146%
3,COc1ccc(F)cc1NC(=O)NCC1(CN2CCOCC2)CC1,21.38%
4,c1cnc(NCCCOC2CCOCC2)nc1,1.156%
5,CC(=O)N1CCC2(CC1)C(=O)N(C)c1c(F)cccc12,2.868%
6,CCN(C(=O)CN1CCC(c2ccccc2)C1)C1CC1 (stereo unspecified),4.674%
7,COCC1CN(S(=O)(=O)c2cccc(F)c2)Cc2nccn2C1 (stereo unspecified),114.5%
8,COc1ccc(CCNC(=O)CN2CCOCS2(=O)=O)cc1,-7.481%
9,Fc1ccc(CN2CCC(F)(F)C3(CCN(c4cnccn4)C3)C2)cc1.O=C(O)C(F)(F)F.O=C(O)C(F)(F)F (stereo unspecified),95.57%
10,CCCNC(=O)c1cnc(N(C)C)nc1COC,7.705%
11,Cc1cccc(CC(=O)NC2CCN(C(=O)NC(C)(C)C)CC2)c1,5.736%
12,Cn1c(Cn2cccn2)nnc1C1CCCN(c2ccncc2)C1 (stereo unspecified),-11.32%
13,CC(c1cccnc1)N(C)C(=O)NCCOc1ccc(C#N)cc1 (stereo unspecified),102.9%
14,CCOC(=O)C1(Cc2cccc(OC)c2)CCN(Cc2ccon2)CC1,2.808%
15,Cc1cc(C(=O)N2CCOC[C@H](Oc3cccnc3)C2)c(C(F)(F)F)o1,3.665%
16,CN(Cc1cccnc1)Cc1cncc2c1CCN(c1ccccn1)C2.Cl.Cl.Cl,98.43%
17,Cc1cccc(-c2noc([C@@H]3Cc4nc[nH]c4CN3)n2)c1,-0.5604%
18,Fc1ccccc1CN1C[C@H](OCC2CCOCC2)[C@H]2OCCC[C@H]21.O=C(O)C(F)(F)F,-9.213%
19,CCCc1nn(C2CCN(C(C)C)C2=O)c(=O)o1 (stereo unspecified),-9.274%
20,CCC(CNC(=O)c1ccccc1Br)N1CCc2ccccc2C1 (stereo unspecified),-9.585%
21,CCc1csc(C2CCCN(C(=O)c3cc(C4CC4)[nH]n3)C2)n1 (stereo unspecified),98.97%
22,CCc1c(C)nc2n(c1=O)CC(C(=O)Nc1ccccc1F)CS2 (stereo unspecified),-0.8379%

row,SMILES,Percent Effect
1,COc1ccc(-c2noc(-c3ccc(N4CCC[C@H]4CO)nc3)n2)cc1,-7.045%
2,COc1c(CNCc2cccc(C(=O)N(C)C)c2)c(C)nn1C,120.7%
3,Cc1nc(C2CCCN(C(=O)CO)C2)cc(N2CCOCC2)n1 (stereo unspecified),-8.444%
4,CCCn1[nH]cc/c1=N\C(=O)CN1CCn2c(nnc2C2CC2)C1,-10.08%
5,CC(C)NC(=O)NC[C@H]1OC[C@@H](NCc2ccc(S(C)(=O)=O)cc2)[C@@H]1O,9.83%
6,Cc1ccn(CCC(=O)NCc2ccco2)n1,113.3%
7,CN1CCN2C[C@@H](NC(=O)c3nc4ccccc4[nH]3)C[C@H]2C1,10.91%
8,Cc1ccc(C(=O)N2CCSCC2)cc1NC(=O)Cn1cncn1,-1.948%
9,CN1CCOC(CNCc2coc(-c3ccccc3Cl)n2)C1 (stereo unspecified),105.3%
10,CN1C[C@H](O)C[C@H]1c1nc(-c2ccc(OC(F)(F)F)cc2)no1,-6.164%
11,CS(=O)(=O)N1CC[C@]2(O)CCN(c3cc(C#N)ccn3)C[C@@H]2C1,-2.197%
12,Cn1ccnc1SCC(=O)NCCC1CCCO1 (stereo unspecified),1.622%
13,Cc1noc(-c2ccc(N3CCCC(C(=O)O)C3)nc2)n1 (stereo unspecified),-4.979%
14,CS(=O)(=O)NC1CC2(CCN(CC3CC3)CC2)Oc2ccccc21.O=C(O)C(F)(F)F (stereo unspecified),88.61%
15,Cc1nc(N2CCOCC2)nc2c1CN(C(=O)C(C)C)CC2,99.02%
16,CCCN(C(=O)c1cnc(C)cn1)c1nc2c(s1)CCc1c-2cnn1C,90.09%
17,COc1ccc(NC(=O)N2CCCC2c2ccco2)cc1OC (stereo unspecified),20.26%
18,CC(C)CN1CCCC12CCN(c1nncs1)C2.O=C(O)C(F)(F)F (stereo unspecified),16.12%
19,CCN(CC)c1ncc(CNCC2CCCn3ccnc32)s1 (stereo unspecified),9.152%
20,O=C(NCc1cccnc1)c1nc2c(s1)CCCN2C(=O)C1CC1.O=C(O)C(F)(F)F,105.9%
21,CNC(=O)C1(c2cnccn2)CCCN1C(=O)c1ccn(C)n1 (stereo unspecified),-6.037%
22,COC(=O)c1cc2c(=O)[nH]c(=O)n(CCc3ccccc3)c2nc1C,-9.313%

row,SMILES,Percent Effect
1,O=C1CC2(CCN(CCO)CC2)CN1Cc1cc(F)cc(F)c1,-5.03%
2,N#Cc1nccnc1N1CCC(Cc2ccccc2)C1 (stereo unspecified),-1.044%
3,CCn1cnnc1C1CCN(C(=O)C(OC)c2ccccc2)CC1 (stereo unspecified),-2.664%
4,Cc1noc([C@@H]2C[C@H]3OCC[C@H]3N(Cc3cc(C)c(C)o3)C2)n1.O=C(O)C(F)(F)F,-0.5348%
5,CCO[C@@H]1CC[C@H]2[C@H]1OCCN2CCOCc1ccccc1.O=C(O)C(F)(F)F,-21.46%
6,O=C(CCC1CCCO1)NCCCC(=O)Nc1ccc(Cl)cc1 (stereo unspecified),132.9%
7,COc1cc(C)nc(N2CCN(C(=O)c3ccc(Cl)o3)CC2)n1,4.762%
8,O=C(O)C(F)(F)F.O=C(O)C(F)(F)F.c1csc(CN2CCC3(CCCN3CC3CC3)CC2)n1,0.06996%
9,COc1ccc(CN2CCC(c3cc(O)nc(C)n3)C2)c(OC)c1.O=C(O)CC(O)(CC(=O)O)C(=O)O (stereo unspecified),122.8%
10,Cc1nc(N2CCCC2)nc(C)c1NC(=O)c1ccco1,8.53%
11,CS(=O)(=O)NCCC(=O)NC1CCc2nccn2C1 (stereo unspecified),-6.555%
12,CCCC(C#N)NC(=O)Cc1csc(CC)n1 (stereo unspecified),-2.381%
13,CCN(CC)Cc1cn2c(n1)CN(C(=O)Cc1ccsc1)CC2.O=C(O)C(F)(F)F,83.51%
14,Cc1nccc(N2CCCC(C)(c3[nH]ncc3C(N)=O)C2)n1 (stereo unspecified),108.3%
15,O=C(c1cnn2c1OCCC2)N1CCN(C/C=C/c2ccccc2)CC1,8.023%
16,CN1CCCN(C(=O)c2ccc3c(c2)nc(N2CCOCC2)n3C)CC1,16.47%
17,CN(C)Cc1cc(=O)n2c(n1)CN(C(=O)c1ccc[nH]1)CCC2.O=C(O)C(F)(F)F,95.26%
18,O=C(COCc1ccccc1)N1CCN(c2ccc(Cl)cn2)CC1,1.398%
19,CCOC(=O)C1(Cc2cccc(Cl)c2)CCCN(Cc2ncc[nH]2)C1 (stereo unspecified),-2.445%
20,COC(=O)[C@H]1C[C@@H](O)CCN1S(=O)(=O)c1cc(C)c(Cl)cc1C,-11.31%
21,CCC1CN(C(=O)c2cccnc2O)CCC(=O)N1Cc1ccccc1 (stereo unspecified),-1.189%
22,CN1CCCN(c2nccc(-c3cncnc3C3CCCCC3)n2)CC1,86.07%

row,SMILES,Percent Effect
1,CN(Cc1ccc2nsnc2c1)CC1(O)CNCCOC1 (stereo unspecified),-20.02%
2,O=C(c1ccccn1)N1CCc2c(nc(-c3ccncc3)[nH]c2=O)C1,-0.04653%
3,O=C(Nc1cccnc1)[C@H]1C[C@@H]2CCN(c3nncs3)C[C@H]2O1.O=C(O)C(F)(F)F.O=C(O)C(F)(F)F,12.63%
4,c1ccc(Cn2cccn2)c(CN2CCCCC2CCn2ccnc2)c1 (stereo unspecified),-5.854%
5,c1c(-c2nc(CN3CCOCC3)no2)nnn1CC1CCCCC1,-29.06%
6,CC(CC#N)N(C)Cc1ccccc1Cl (stereo unspecified),14.98%
7,CS(=O)(=O)N1CCCC(Cc2cncc(Br)c2)CC1 (stereo unspecified),127%
8,CC1CCCCN1C(=O)Cn1cc(I)cn1 (stereo unspecified),11.08%
9,O=C(NCc1ccccn1)NCC(c1ccco1)N1CCCC1 (stereo unspecified),11.6%
10,CN1C[C@H](O)[C@]2(CCN(Cc3ccc(OC(F)(F)F)cc3)C2)S1(=O)=O,118.4%
11,Cn1nc(C(C)(C)C)cc1NC(=O)CSc1nnc[nH]1,-11.13%
12,CCC(CNC(=O)C1CC1)(OC)c1ccccc1 (stereo unspecified),-6.712%
13,CCOCCC(=O)NC(c1noc(C)n1)c1ccccc1F (stereo unspecified),-21.83%
14,Cc1cc(C)cc(OCCC(=O)N2CCCC(n3cncn3)C2)c1 (stereo unspecified),-4.983%
15,CCCn1ncc(C(=O)NCc2n[nH]c3c2CCCCC3)c1C,-11.8%
16,Cc1noc2ncc(C(=O)N(CC3CCOC3)C3CC3)cc12 (stereo unspecified),-8.329%
17,CC(C)N1CCN(C)CC(Cc2cc(N(C)C)ncn2)C1 (stereo unspecified),93.36%
18,c1cncc(-n2cnnc2CC2CCNCC2)c1,-4.344%
19,Cn1cc(-c2nnn3c2COC(CNCc2nccs2)C3)cn1 (stereo unspecified),7.882%
20,COC(=O)c1ccc2ccn(CC3CCCO3)c(=O)c2c1 (stereo unspecified),-4.095%
21,COCCC(=O)Nc1nccn1Cc1ccc(Br)cc1,-0.6439%
22,COC(=O)CNC(=O)C12CCC(=O)N1c1cc(Cl)ccc1S2 (stereo unspecified),-3.577%

row,SMILES,Percent Effect
1,CN(C)CCN1CCN(Cc2cccc(C#N)c2)Cc2cccnc21.O=C(O)C(F)(F)F.O=C(O)C(F)(F)F.O=C(O)C(F)(F)F,101.9%
2,CCCc1noc(CN2CCOCC2C)n1 (stereo unspecified),76.64%
3,COc1cc(C2(C(=O)N3CCN(CC(C)O)CC3)CC2)ccc1C (stereo unspecified),6.894%
4,CC(C)c1ncc(CN2C[C@@H](CN3CCCCC3)[C@@H](CO)C2)cn1,-5.957%
5,CC(=O)NC1CCN(c2cc(-c3ccccc3)nc3c(C)c(C)nn23)C1 (stereo unspecified),-1.812%
6,CN1CC(C(=O)NCCc2ccc3c(c2)OCO3)CC1=O (stereo unspecified),94.15%
7,COCCn1ccnc1-c1cc(CN2CCCCC2)cs1,-8.994%
8,Cn1cc(CNC(=O)C2CCCN(Cc3cccc(F)c3)C2)cn1 (stereo unspecified),-5.601%
9,Cc1nccc(C2CCCN(C(=O)c3cncnc3)C2)n1 (stereo unspecified),134.6%
10,CC(C)N1[C@H](CN2CCCC2)C[C@@H]2CN(Cc3cnn(C)c3)CC[C@@H]21,1.544%
11,CSCCC(=O)N1CCN(CC(C)(C)O)CC1,-39.31%
12,Cc1cnc(CN(Cc2ccccc2)CC(O)c2cccs2)cn1 (stereo unspecified),-0.3476%
13,COCC(=O)N1CC[C@H]2C[C@H](c3nc(C)no3)O[C@@H]2C1,4.349%
14,Cc1nc(C)n(CC2CN(CCOCC(F)(F)F)CCO2)n1 (stereo unspecified),-2.106%
15,CC(Cc1cn(CCc2nc(N)cc(O)n2)nn1)c1ccccc1 (stereo unspecified),116.8%
16,O=C(C1=CCCC1)N1CC[C@]2(C[C@H](OCc3cccnc3)CO2)C1.O=C(O)C(F)(F)F,-2.821%
17,O=C(NCCc1cccc(O)c1)NC1CCN(c2ccccc2)C1=O (stereo unspecified),-1.396%
18,CC1CN(C(=O)NCc2cnn(-c3ccc(F)cc3F)c2)CCO1 (stereo unspecified),-3.691%
